Results filed as inconclusive are left out. Entries that show only a call come without a potency. A number with no mark means an inactive call. Activity calls are given as the source filed them. Calls follow the shape of the dose curve; as a rule, active = well fitted cell-killing curve with a large enough effect; inconclusive = small, poorly fitted or top-dose-only effect, or effect the other way; inactive = flat fitted curve, though single readings scatter.
Key:
Assay in all cases: Primary qHTS to identify gynecologic anti-cancer compounds using libraries of approved drugs and bioactive compounds (AID 1345084); also: nearly all actives have a fitted effect of over 55% in size
Conditions in all cases: Gynecologic cancer cell panel viability, ATPlite luminescence, 48 h; series mostly up to 57.5 µM
[1] = system: PA-1
Procedure, shortened: (§1)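 Luminescence from the ATPlite ATP-monitoring reagent indicates viable cell number; lower signal means cytotoxicity. Cells received compound 16 h after seeding and were exposed for 48 h across five concentrations.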

[2] = system: SKOV3
Procedure, shortened: as §1

[3] = system: Tov-21-G
Procedure, shortened: as §1

[4] = system: Tov112D
Procedure, shortened: as §1
Potency is read from the fitted curve at half-maximal effect.

Row | SMILES | activity change, negative = cytotoxicity [1] | activity change, negative = cytotoxicity [2] | activity change, negative = cytotoxicity [3] | activity change, negative = cytotoxicity [4] | Potency [1] | Potency [2] | Potency [3] | Potency [4]
1 | C/C=C(\C)C(=O)O[C@H]1[C@H](OC(C)=O)[C@]2(CO)[C@H](O)[C@H](O)[C@]3(C)C(=CCC4[C@@]5(C)CC[C@H](O[C@@H]6O[C@H](C(=O)O)[C@@H](O)[C@H](O[C@@H]7OC[C@H](O)[C@H](O[C@@H]8OC[C@H](O)[C@H](O)[C@H]8O)[C@H]7O)[C@H]6O[C@@H]6O[C@H](CO)[C@@H](O)[C@H](O)[C@H]6O)C(C)(C)C5CC[C@]43C)[C@@H]2CC1(C)C (stereo partly drawn) | -1.59% [at 6.55 µM] | 6.49% [at 6.55 µM] | 19.4% [at 6.55 µM] | 8.32% [at 6.55 µM] | – | – | – | –
2 | CN1[C@H]2C[C@H](OC(=O)[C@H](CO)c3ccccc3)C[C@@H]1[C@@H](O)C2 | – | – | – | – | inactive | inactive | inactive | inactive
3 | CCc1c(C(=O)C(N)=O)c2c(OCC(=O)OC)cccc2n1Cc1ccccc1 | – | – | – | – | inactive | inactive | inactive | inactive
4 | COC1C(O)C(C)OC(OC2C(CO)O[C@@H](O[C@@H]3CC4CCC5C(CC[C@]6(C)[C@@H](C7=CC(=O)OC7)CC[C@]56O)[C@@]4(C)[C@H](O)C3)C(O)C2O)C1O (stereo partly drawn) | – | – | – | – | 2820 nM (active) | 2820 nM (active) | 1000 nM (active) | 501 nM (active)
5 | CCN1C[C@]2(COC)[C@H](O)C[C@H](OC)[C@]34[C@@H]5C[C@]6(O)[C@H](OC(=O)c7ccccc7)[C@@H]5[C@@](O)([C@H]([C@H](OC)[C@H]23)[C@@H]14)[C@@H](O)[C@@H]6OC | – | – | – | – | inactive | inactive | inactive | inactive
6 | CCCN1CCO[C@H]2c3cc(O)ccc3OC[C@@H]21 | – | – | – | – | inactive | inactive | inactive | inactive
7 | C1=C2CCCN[C@H]2[C@@H]2C[C@H]1[C@H]1CCCCN1C2 | – | – | – | – | inactive | inactive | inactive | inactive
8 | C/C=C(\C)C(=O)OC1CC2C(C)(C)OC(=O)CC(OC(C)=O)C2(C)C2CC(OC(=O)C(C)C)C3(C)C(c4ccoc4)CC4OC43C12C (stereo not drawn) | – | – | – | – | inactive | inactive | inactive | inactive
9 | CN1CCC[C@@H]1Cc1c[nH]c2ccc(Nc3ncccc3[N+](=O)[O-])cc12 | – | – | – | – | inactive | inactive | inactive | inactive
10 | N#CC(OC1OC(COC2OC(CO)C(O)C(O)C2O)C(O)C(O)C1O)c1ccccc1 (stereo not drawn) | – | – | – | – | inactive | inactive | inactive | inactive
11 | COC1CC(OC2CCC3(C=O)C(CCC4C3CCC3(C)C(C5=CC(=O)OC5)CCC43O)C2)OC(C)C1OC1OC(CO)C(O)C(O)C1O (stereo not drawn) | – | – | – | – | 501 nM (active) | 355 nM (active) | 199 nM (active) | 100 nM (active)
12 | N#C[C@@H](O[C@@H]1O[C@H](CO[C@@H]2O[C@H](CO)[C@@H](O)[C@H](O)[C@H]2O)[C@@H](O)[C@H](O)[C@H]1O)c1ccccc1 | – | – | – | – | inactive | inactive | inactive | inactive
13 | CC1=C2C[C@H]3[C@@H](CC=C4C[C@@H](O)CC[C@@]43C)[C@@H]2CC[C@]12O[C@@H]1C[C@H](C)CN[C@H]1[C@H]2C | – | – | – | – | inactive | inactive | inactive | inactive
14 | CO[C@@H]1[C@H](O)[C@@H](O[C@@H]2C[C@H]3CC[C@@H]4C(CC[C@]5(C)[C@@H](C6=CC(=O)OC6)CC[C@]45O)[C@@]3(C)[C@H](O)C2)O[C@H](C)[C@@H]1O[C@@H]1O[C@H](CO)[C@@H](O)[C@H](O)[C@H]1O (stereo partly drawn) | – | – | – | – | 398 nM (active) | 562 nM (active) | 199 nM (active) | 100 nM (active)
15 | CCCCCCn1c(=O)c(C(=O)Nc2ccc(C(=O)OCCC)cc2)c(O)c2ccccc21 | 1.75% [at 11.6 µM] | -0.233% [at 11.6 µM] | 0.105% [at 11.6 µM] | 27% [at 11.6 µM] | – | – | – | –
16 | COc1cc(C(=O)O[C@H]2[C@@H]3C=CO[C@@H](O[C@@H]4O[C@H](CO)[C@@H](O)[C@H](O)[C@H]4O)[C@@H]3[C@@]3(CO)O[C@@H]23)ccc1O | – | – | – | – | inactive | inactive | inactive | inactive
17 | CC(=O)O[C@H]1C[C@@H](OC(C)=O)C(C)(C)C2C[C@@H](O)[C@]3(C)C(CC[C@@]4(C)[C@H](C5=CC(=O)OC5O)C[C@H]5O[C@]543)[C@]21C (stereo partly drawn) | – | – | – | – | inactive | inactive | inactive | inactive
18 | CCN1C[C@]2(COC(=O)c3ccccc3N3C(=O)C[C@H](C)C3=O)CC[C@H](OC)[C@@]34[C@@H]5C[C@H]6[C@H](OC)[C@@H]5[C@](O)(C[C@@H]6OC)[C@](O)([C@@H](OC)[C@H]23)[C@@H]14 | – | – | – | – | inactive | inactive | inactive | inactive
19 | Cc1cn(C[C@H](N)C(=O)O)c(=O)n(Cc2cc(-c3ccccc3)sc2C(=O)O)c1=O | – | – | – | – | inactive | inactive | inactive | inactive
20 | CC1=C2C(=O)C3[C@@H](CC=C4C[C@@H](O)CC[C@@]43C)[C@@H]2CC[C@]12O[C@@H]1C[C@H](C)CN[C@H]1[C@H]2C (stereo partly drawn) | – | – | – | – | inactive | inactive | inactive | inactive
21 | CC(=O)OC1CC(O)C(C)(C)C2CC(OC(C)=O)C3(C)C(CCC4(C)C(c5ccoc5)C(=O)C5OC543)C12C (stereo not drawn) | – | – | – | – | inactive | inactive | inactive | inactive
22 | CCc1[nH]c2ccc(OC)cc2c1CCN(C)C | – | – | – | – | inactive | inactive | inactive | inactive
